CYP2C19 inhib: human CYP2C19 inhibition. P33261. CYP2C19 Supersomes, luciferin-H EGE luminescence, 30 min. inhibition, % at 5 µM. 96,000 compounds, 21% hits. AID 778;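 active = CYP2C19 inhibition above a set limit at 5 µM in the primary screen, cut at about 50% in these data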
PTK2B oligo ant: antagonists of human Pyk2 oligomerization; z-score (the deposit names both 25 µM and 10 µM); Q14289; 99,000 compounds, 0.83% hits; Q293 cells, Pyk2 FERM NanoBiT luminescence; active compounds read low; AID 1347419;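 active = Z-score of -3 or lower, scaled per plate to the spread of control and sample wells; inactive = z-score above -3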;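 also: negative z-score means lost luminescence so less FERM oligomerization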
CYP2C9 act: activators of human CYP2C9; recombinant CYP2C9, luciferin-H conversion, luminescence; active compounds read high; factor 1 = untreated enzyme, 0 = blocked; activation factor at 5 µM; 96,000 compounds, 1.4% hits; AID 1024;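 active = activation factor of 2 or more for CYP2C9 at a 5 µM dose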
CYP2C19 activ: cytochrome P450 2C19 (human) activation | P33261 | recombinant CYP2C19, luciferin-H EGE luminescence; active compounds read high; 0 = fully inhibited enzyme, 1 = untreated enzyme | activation factor at 5 µM | 96,000 tested, under 10 active | AID 1025;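 active = activation factor of at least 2 at 5 µM in the primary screen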
CYP2C9 inhib: blocks human cytochrome P450 2C9; P11712; inhibition, % at 5 µM; AID 777; CYP2C9 Supersomes, luciferin-H conversion, luminescence; 96,000 compounds, 20% hits;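 active = blocking of liver enzyme CYP2C9 beyond about 50% at 5 µM, limit read from the data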
Each line names hits and unclear results; the compound was inactive in the other large screens. This is a sample that favours compounds with a hit; in the whole collection about 28% have one here.

COc1ccccc1-n1c(SCC(=O)Nc2cccc(C)c2)nc2c(c1=O)SCC2	CYP2C19 inhib 83, CYP2C9 inhib 74 (no result: PTK2B oligo ant)
COc1ccccc1N1CCN(CC(=O)c2c(C)n(C)c3ccccc23)CC1	CYP2C19 inhib 54
Cc1c(Cl)cccc1NC(=O)c1cccc(OC(F)F)c1	CYP2C19 inhib 72
Cc1cc(SCC(=O)Nc2ccccc2)nc(C)n1	none
CCOC(=O)c1cc(C)n(-n2cnnc2)c1C	none
COC(=O)CNC(=O)CNC(=O)Nc1ccccc1Cl	none
O=C(O)C1CCCCN1S(=O)(=O)c1ccc(Cl)s1 (stereo unspecified)	none (no result: PTK2B oligo ant)
CC1CCN(CC(=O)N2CC(=O)Nc3ccccc32)CC1	none (no result: CYP2C19 inhib, CYP2C9 act, CYP2C19 activ, CYP2C9 inhib)
COc1ccc(N(C(=O)c2ccco2)S(=O)(=O)c2cccc([N+](=O)[O-])c2)cc1	none
COCCN(C(=O)c1csnn1)C(C(=O)NC(C)(C)C)c1cccc(OC)c1 (stereo unspecified)	none
CCOc1ccccc1N1C(=O)CC(Sc2ncccc2C(=O)O)C1=O (stereo unspecified)	none
CCOC(=O)COc1ccc(S(=O)(=O)Nc2ccc3c(c2)OCCO3)cc1	none
Cc1ccc(N(C(=O)Cn2nnc3ccccc32)C(C(=O)NC2CCCCC2)c2cn(C)nc2C)cc1 (stereo unspecified)	CYP2C19 inhib 67
CCCc1nnc(N2C(=O)c3cccc4cccc(c34)C2=O)s1	CYP2C9 act 3
Cc1cc(C(=O)CN2C(=O)NC(C)(c3cccc(Br)c3)C2=O)c(C)n1Cc1ccco1 (stereo unspecified)	none
Clc1ccc(OCc2nnc(-c3ccccc3Br)o2)c(Cl)c1	none
CN1CCN(c2ncnc3c2[nH]c2ccc(F)cc23)CC1	none
CCOC(=O)N1CCC(NC(=O)C2CCCN(C(=O)N3CCOc4ccccc43)C2)CC1 (stereo unspecified)	CYP2C9 inhib 80
N=c1c2c(-c3ccccc3)c(-c3ccccc3)n(Cc3ccccc3)c2ncn1CCCn1ccnc1	CYP2C19 inhib 81.6, CYP2C9 inhib 58.3
COc1ccc(C2NC(=O)NC(C)=C2C(C)=O)cc1 (stereo unspecified)	none (no result: CYP2C19 inhib, CYP2C9 act, CYP2C19 activ, CYP2C9 inhib)
COc1ccc(S(=O)(=O)Nc2ccccc2)cc1OC	CYP2C19 inhib 90.5
CCc1nnc(NC(=O)CSc2nnc(-c3ccco3)n2CC)s1	CYP2C9 inhib 64.9
CC(C)CCNC(=O)c1ccc2c(c1)ncn2C1CCCCC1	none
COCCNc1oc(-c2ccc(Cl)cc2)nc1C#N	CYP2C19 inhib 79, CYP2C9 inhib 73
Cc1cc(C)c(S(=O)(=O)c2ccccc2)c(N(C)C)n1	CYP2C19 inhib 64
CN=C(Nc1ccccc1)SC1CC(=O)N(c2ccc(C(=O)OC)cc2)C1=O (stereo unspecified)	CYP2C9 inhib 68
O=C(Nc1ccc(N2CCN(C(=O)c3ccco3)CC2)cc1)c1cccc(F)c1	none
O=C(CSc1nc2c(c(=O)n1-c1ccc(F)cc1)SCC2)Nc1ccc2c(c1)OCO2	none (no result: CYP2C19 inhib, CYP2C9 act, CYP2C19 activ, CYP2C9 inhib)
Cc1cc(S(=O)(=O)N(Cc2ccccn2)Cc2ccco2)ccc1-n1cnnn1	CYP2C19 inhib 75, CYP2C9 inhib 54
Cc1oc2ccc(O)c(CN3CCOCC3)c2c1C(=O)c1ccc(Cl)cc1	CYP2C19 inhib 58.8, CYP2C9 inhib 52.1
COc1ccccc1NC(=O)c1ccccc1NS(=O)(=O)N1CCCC1	none
O=C(CCc1ccccc1)Nc1ccc(NC(=O)c2ccco2)nc1	none
Nc1n[nH]c(S(=O)(=O)CCCc2ccccc2)n1	CYP2C19 inhib 69.9
CCOCC(=O)Nc1ccc(S(=O)(=O)NCCc2ccccc2)cc1	CYP2C19 inhib 60.3
CCOC(=O)C(NC(C)=O)(Nc1cccc(F)c1)C(F)(F)F (stereo unspecified)	none
NS(=O)(=O)c1ccc(CCNC(=O)CN2CCN(c3ccc(F)cc3)CC2)cc1	none (no result: CYP2C19 inhib, CYP2C9 act, CYP2C19 activ, CYP2C9 inhib)
O=C(NC1CCCCC1)C(c1ccc2ncccc2c1)N(Cc1ccc(F)cc1)C(=O)c1cccs1 (stereo unspecified)	CYP2C19 inhib 66, PTK2B oligo ant -3.9, CYP2C9 inhib 84
Nc1nonc1-c1nc2ccccc2n1CC(=O)N1CCN(c2ccc(F)cc2)CC1	none
NC(=O)c1ccccc1NC(=O)CS(=O)(=O)Cc1ccccc1	none
Cc1ccc(NC(=O)N/C=C/c2ccco2)cc1	none
Cc1ccc(C)c2[nH]c(=O)c(CCNC(=O)c3ccc(S(=O)(=O)N(C)C)cc3)cc12	CYP2C9 inhib 58.6 (no result: PTK2B oligo ant)
O=S(=O)(Nc1nc2ccccc2nc1NCc1ccco1)c1cccs1	CYP2C9 inhib 78.2
CN(c1cccc(NC(=O)Nc2cccc(Cl)c2)c1)S(C)(=O)=O	CYP2C19 inhib 62, CYP2C9 inhib 72
CCOC(=O)C1CCN(C(=O)c2cnn3c(C)cc(C)nc23)CC1	none
C=CCc1cccc(CNc2nc3ccccc3n2CCC)c1O	none
N/C(=N\c1nc(CSc2ccc(Cl)cc2)cc(=O)[nH]1)Nc1cccc2ccccc12	none
CCOC(=O)N1CCN(C(=O)COc2ccc(Br)cc2Cl)CC1	CYP2C19 inhib 86.1
CC1c2nc3ccccc3n2C(CC(=O)NCc2ccccn2)C(=O)N1Cc1ccccc1 (stereo unspecified)	CYP2C19 inhib 80.4
Cc1cc(C)c(C)c(OCC(=O)NCCN(C)C)c1	none
Cn1nnnc1SCC(=O)Nc1ccc(N2CCOCC2)cc1	none
CCOc1ccc(S(=O)(=O)NCc2ccco2)cc1	none
Cc1c(OCc2ccccc2)c(=O)ccn1Cc1ccc(Cl)cc1	CYP2C9 inhib 57.3
O=S(=O)(Nc1ccc2c(c1)oc1ccccc12)N1CCCC1	CYP2C9 inhib 89.3
CCOC(=O)N1CCN(C(=O)c2cccc(OC)c2O)CC1	CYP2C19 inhib 57
C=C(C)COc1ccc(-c2n[nH]c(C)c2-c2ccc(OC)cc2)c(O)c1	none
COc1cc2c(cc1NC(=O)CN1CCN(S(=O)(=O)c3ccccc3F)CC1)oc1ccccc12	none
Cc1ccc(-n2c(Cc3cccs3)nnc2SCC(N)=O)cc1	CYP2C19 inhib 55.9
CC(C)OC(=O)CSc1nnc(Cc2ccccc2)n1Cc1ccco1	CYP2C19 inhib 70.6
Nc1ccccc1-c1nc2ccccc2[nH]1	CYP2C9 inhib 56.2
C=CCn1c(SCc2nc3ccccc3[nH]2)nnc1-c1ccc(OC)cc1	CYP2C19 inhib 81
Cc1ccc2oc(-c3ccc(NC(=O)c4ccc5c(c4)OCO5)cc3)nc2c1	none (no result: CYP2C19 inhib, CYP2C9 act, CYP2C19 activ, CYP2C9 inhib)
CCOC(=O)c1sc(NC(C)=O)nc1-c1ccccc1	none
CCCCN=Cc1sc2ccc(OCC)cc2c1O	CYP2C19 inhib 94
COc1cc(-c2nc(-c3ccc4c(c3)-c3ccccc3S4(=O)=O)c(-c3ccccc3)[nH]2)cc(OC)c1OC	PTK2B oligo ant -3
CC1(C)C2CCC13CS(=O)(=O)N[C@@H]3C2 (stereo partly specified)	none
Cc1cc([N+](=O)[O-])ccc1NC(=S)NC(=O)Cc1ccccc1	none
O=C(c1ccccc1)N1CCN(Cc2ccccc2)CC1	none (no result: CYP2C19 inhib, CYP2C9 act, CYP2C19 activ, CYP2C9 inhib)
COc1ccc(OC)c(NC(=O)CSc2nc(C)cs2)c1	CYP2C19 inhib 84.1, CYP2C9 inhib 53.8
Cc1ccc(CSc2nnc(-c3ccc(NS(=O)(=O)c4ccccc4)cc3)o2)cc1	none (no result: CYP2C19 inhib, CYP2C9 act, CYP2C19 activ, CYP2C9 inhib)
O=C(c1ccccc1F)N1CCN(c2ccccc2)CC1	CYP2C19 inhib 50

Compound activity (PubChem)
